From PubChem BioAssay (Tox21)
Results filed as inconclusive are left out. The source made the active and inactive calls. Unless noted, calls follow the shape of the dose curve; as a rule, active = well fitted curve in the direction sought with a large enough effect in the repeat runs; inconclusive = weak or mixed curves; inactive = no such curve, though single readings can be large; an effect the other way counts as inactive or inconclusive.

Assays:
[1] = qHTS assay to identify small molecule antagonists of the thyroid receptor (TR) signaling pathway (AID 743065); also: nearly all actives have a fitted effect of over 55% in size; also: potency is read from the fitted curve at half-maximal effect
Method in brief: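 Antagonism measured as loss of luciferase signal in GH3 cells stably carrying a TRE-luciferase reporter, co-treated with compound and T3 (1 nM final) for 23.5 h at 37 C. Viability was read in the same well by CellTiter-Fluor.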

[2] = tested on: thyroid hormone receptor (rat, GH3 cells); assay: qHTS assay to identify small molecule agonists of the thyroid receptor (TR) signaling pathway (AID 743066; calls by dose curve)
[3] = qHTS assay to identify small molecule antagonists of the estrogen receptor alpha (ER-alpha) signaling pathway - cell viability counter screen (AID 743074; calls by dose curve;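 also: HEK293 cells carrying ER-alpha-UAS-bla reporter stimulated with 17beta-estradiol; nearly all actives have a fitted effect of over 45% in size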)
[4] = qHTS assay to identify small molecule antagonists of the estrogen receptor alpha (ER-alpha) signaling pathway using the BG1 cell line - cell viability counter screen (AID 743081);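 also: compound given together with 17beta-estradiol as the ER stimulus; series mostly up to about 70 µM; nearly all actives have a fitted effect of over 45% in size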
Aromatase (Homo sapiens) = Aromatase (Homo sapiens) (UniProt P11511); assay: qHTS assay to identify aromatase inhibitors (AID 743083); also: series mostly up to about 70 µM; nearly all actives have a fitted effect of over 55% in size
[5] = qHTS assay to identify aromatase inhibitors - cell viability counter screen (AID 743084);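 also: cells stimulated with testosterone during compound exposure; nearly all actives have a fitted effect of over 55% in size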
[6] = target: Aryl hydrocarbon receptor (Homo sapiens) (UniProt P35869); assay: qHTS assay to identify small molecule that activate the aryl hydrocarbon receptor (AhR) signaling pathway (AID 743085);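 also: HG2L7.5c1 human HepG2 liver cells with stably integrated DRE-driven firefly reporter; series mostly up to about 70 µM; nearly all actives have a fitted effect of over 15% in size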
Method in brief: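 Stably transfected human liver carcinoma cells (HG2L7.5c1; 20 DRE-firefly luciferase) were incubated 5 h, dosed, and kept 24 h at 37C. Agonism was scored from increased luciferase luminescence.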

[7] = qHTS assay to identify small molecule that activate the aryl hydrocarbon receptor (AhR) signaling pathway - cell viability counter screen (AID 743086);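 also: HepG2 liver cells carrying the AhR DRE luciferase reporter; series mostly up to about 70 µM; nearly all actives have a fitted effect of over 45% in size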
Method in brief: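 Cytotoxicity counter screen: CellTiter-Fluor signal (30 min, 37 C) in 4000 HepG2 cells/well carrying the DRE-luciferase reporter, following 24 h compound exposure at 37 C.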

[8] = target: Peroxisome proliferator-activated receptor gamma (Homo sapiens) (UniProt P37231); assay: qHTS assay to identify small molecule agonists of the peroxisome proliferator-activated receptor gamma (PPARg) signaling pathway (AID 743094; active = well fitted activation curve with a large enough effect in the signal ratio in the repeat runs, not every such curve was filed as active; the % refers to the signal ratio)
Method in brief: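 Following 5 h plating at 37C, PPARg-bla HEK293H cells receive compound or DMSO for 17 h; fluorescence intensity is recorded after LiveBLAzer B/G loading for 1 h at room temperature.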

[9] = target: Peroxisome proliferator-activated receptor gamma (Homo sapiens) (UniProt P37231); assay: qHTS assay to identify small molecule antagonists of the peroxisome proliferator-activated receptor gamma (PPARg) signaling pathway (AID 743191; calls by dose curve; also: series mostly up to about 63 µM; nearly all actives have a fitted effect of over 30% in size)
Method in brief: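 Beta-lactamase reporter under UAS control in HEK293H PPARg-bla cells; compound treatment 17 h at 37C. Read-out: fluorescence intensity after 1 h room-temperature incubation with LiveBLAzer B/G FRET substrate.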

[10] = qHTS assay to identify small molecule antagonists of the peroxisome proliferator-activated receptor gamma (PPARg) signaling pathway - cell viability counter screen (AID 743194); also: nearly all actives have a fitted effect of over 55% in size
Method in brief: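 Viability was measured as CellTiter-Glo luminescence in GeneBLAzer PPARg UAS-bla HEK293H cells. These cells had been exposed 17 h at 37 C to compounds together with rosiglitazone at 50 nM final, with the beta-lactamase readout taken in the same wells.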

[11] = qHTS assay for small molecule agonists of the antioxidant response element (ARE) signaling pathway (AID 743202; active = well fitted activation curve with a large enough effect in the signal ratio in the repeat runs, not every such curve was filed as active; the % refers to the signal ratio)
Method in brief: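 Quantitative high-throughput format in HepG2 cells bearing an integrated ARE-beta-lactamase reporter. Compound exposure lasted 16 h at 37 C, and fluorescence was read 2 h after adding LiveBLAzer B/G substrate at room temperature.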

[12] = qHTS assay for small molecule agonists of the antioxidant response element (ARE) signaling pathway - cell viability counter screen (AID 743203; calls by dose curve; also: nearly all actives have a fitted effect of over 55% in size)
Method in brief: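 Compounds in DMSO were pinned onto ARE-bla HepG2 cells plated 5 hrs earlier at 2,000 cells/well. Sixteen hours later at 37C/5% CO2, CellTiter-Glo was added and luminescence measured after 30 min at room temperature.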

[13] = qHTS assay for small molecule activators of the heat shock response signaling pathway - cell viability counter screen (AID 743209); also: nearly all actives have a fitted effect of over 50% in size
Method in brief: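 Counter screen for cytotoxicity in HeLa HSE-bla reporter cells. Treatment was 5 h at 37 C; viability was detected by luminescent ATP assay (CellTiter-Glo) in the same wells as the beta-lactamase read.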

[14] = qHTS assay to identify small molecule agonists of the peroxisome proliferator-activated receptor delta (PPARd) signaling pathway - cell viability counter screen (AID 743211); also: nearly all actives have a fitted effect of over 55% in size
Method in brief: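 In the same wells used for beta-lactamase reporter measurement, cytotoxicity is scored by CellTiter-Glo. HEK293H PPARd-bla cells receive compound for 17 h at 37C following a 5 h settling period.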

[15] = qHTS assay for small molecule activators of the heat shock response signaling pathway (AID 743210; active = well fitted activation curve with a large enough effect in the signal ratio in the repeat runs, with a control signal flat, not every such curve was filed as active; the % refers to the signal ratio;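 also: HeLa cells with beta-lactamase reporter driven by heat shock elements; series mostly up to about 63 µM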)
Method in brief: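 HeLa HSE-bla cells, overnight plating; cpd in DMSO 5 h, 37 C; LiveBLAzer B/G FRET substrate 2.5 h RT; fluorescence intensity read.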

[16] = target: Estrogen receptor (Homo sapiens) (UniProt P03372); assay: qHTS assay to identify small molecule antagonists of the estrogen receptor alpha (ER-alpha) signaling pathway (AID 743069; active = well fitted curve in the direction sought with a large enough effect in the signal ratio in the repeat runs, not every such curve was filed as active; the % refers to the signal ratio)
Method in brief: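 ER-alpha-UAS-bla GripTite HEK293 line; 2% charcoal-stripped FBS overnight; plated, 4 hr 37C/5% CO2; cpd in DMSO + 17beta-estradiol, 18 hr 37C; LiveBLAzer B/G FRET substrate 2 hr RT; fluorescence intensity.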

[17] = target: Estrogen receptor (Homo sapiens) (UniProt P03372); assay: qHTS assay to identify small molecule agonists of the estrogen receptor alpha (ER-alpha) signaling pathway (AID 743075; calls by dose curve;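 also: HEK293 GripTite cells with ER-alpha and UAS-driven beta-lactamase reporter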)
[18] = target: Estrogen receptor (Homo sapiens) (UniProt P03372); assay: qHTS assay to identify small molecule agonists of the estrogen receptor alpha (ER-alpha) signaling pathway using the BG1 cell line (AID 743079); also: nearly all actives have a fitted effect of over 20% in size; also: potency is read from the fitted curve at half-maximal effect
[19] = qHTS assay to identify small molecule antagonists of the estrogen receptor alpha (ER-alpha) signaling pathway using the BG1 cell line (AID 743080; calls by dose curve;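 also: BG1 cells stimulated with 17beta-estradiol alongside compound; series mostly up to about 70 µM; nearly all actives have a fitted effect of over 25% in size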)
Method in brief: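 Luminescence from a 4×ERE-luciferase reporter in BG1-Luc-4E2 cells served as read-out. Cells, pre-cultured 5 days in stripped-serum phenol-red-free medium, were exposed to compound with 17beta-estradiol co-stimulation for 21.5 h at 37 C.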
% is scaled to controls: 0 for no effect and ±100 for the full control effect.

Chain of Peroxisome proliferator-activated receptor gamma (Homo sapiens) (P37231 whole entry, looked up): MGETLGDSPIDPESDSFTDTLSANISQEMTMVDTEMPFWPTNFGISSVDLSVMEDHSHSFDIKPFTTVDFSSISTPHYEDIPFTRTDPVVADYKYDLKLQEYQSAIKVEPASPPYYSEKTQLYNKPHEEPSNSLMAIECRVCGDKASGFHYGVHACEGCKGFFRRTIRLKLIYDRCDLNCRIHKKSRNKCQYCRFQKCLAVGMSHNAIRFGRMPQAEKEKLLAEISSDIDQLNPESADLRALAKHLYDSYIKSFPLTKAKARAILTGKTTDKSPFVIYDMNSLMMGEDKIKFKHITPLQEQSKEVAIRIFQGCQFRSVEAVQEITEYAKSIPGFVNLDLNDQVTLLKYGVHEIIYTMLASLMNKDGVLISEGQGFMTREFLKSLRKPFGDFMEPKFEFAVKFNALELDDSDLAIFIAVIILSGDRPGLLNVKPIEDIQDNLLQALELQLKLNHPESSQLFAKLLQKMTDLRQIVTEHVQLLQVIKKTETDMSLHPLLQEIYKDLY
Chain of Aromatase (Homo sapiens) (P11511 whole entry, looked up): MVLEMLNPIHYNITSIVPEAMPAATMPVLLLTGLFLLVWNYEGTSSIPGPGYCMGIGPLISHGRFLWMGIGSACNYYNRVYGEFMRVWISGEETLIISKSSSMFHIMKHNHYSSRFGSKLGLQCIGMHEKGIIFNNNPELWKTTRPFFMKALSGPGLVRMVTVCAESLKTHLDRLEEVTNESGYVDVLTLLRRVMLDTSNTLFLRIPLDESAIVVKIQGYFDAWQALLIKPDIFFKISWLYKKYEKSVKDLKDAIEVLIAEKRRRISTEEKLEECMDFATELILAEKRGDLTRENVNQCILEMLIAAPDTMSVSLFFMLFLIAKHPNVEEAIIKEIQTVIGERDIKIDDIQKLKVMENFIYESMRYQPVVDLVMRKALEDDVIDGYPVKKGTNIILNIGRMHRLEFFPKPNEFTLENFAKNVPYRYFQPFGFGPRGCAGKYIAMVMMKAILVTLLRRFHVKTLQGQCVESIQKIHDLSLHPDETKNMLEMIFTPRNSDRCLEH
Chain of Aryl hydrocarbon receptor (Homo sapiens) (P35869 whole entry, looked up): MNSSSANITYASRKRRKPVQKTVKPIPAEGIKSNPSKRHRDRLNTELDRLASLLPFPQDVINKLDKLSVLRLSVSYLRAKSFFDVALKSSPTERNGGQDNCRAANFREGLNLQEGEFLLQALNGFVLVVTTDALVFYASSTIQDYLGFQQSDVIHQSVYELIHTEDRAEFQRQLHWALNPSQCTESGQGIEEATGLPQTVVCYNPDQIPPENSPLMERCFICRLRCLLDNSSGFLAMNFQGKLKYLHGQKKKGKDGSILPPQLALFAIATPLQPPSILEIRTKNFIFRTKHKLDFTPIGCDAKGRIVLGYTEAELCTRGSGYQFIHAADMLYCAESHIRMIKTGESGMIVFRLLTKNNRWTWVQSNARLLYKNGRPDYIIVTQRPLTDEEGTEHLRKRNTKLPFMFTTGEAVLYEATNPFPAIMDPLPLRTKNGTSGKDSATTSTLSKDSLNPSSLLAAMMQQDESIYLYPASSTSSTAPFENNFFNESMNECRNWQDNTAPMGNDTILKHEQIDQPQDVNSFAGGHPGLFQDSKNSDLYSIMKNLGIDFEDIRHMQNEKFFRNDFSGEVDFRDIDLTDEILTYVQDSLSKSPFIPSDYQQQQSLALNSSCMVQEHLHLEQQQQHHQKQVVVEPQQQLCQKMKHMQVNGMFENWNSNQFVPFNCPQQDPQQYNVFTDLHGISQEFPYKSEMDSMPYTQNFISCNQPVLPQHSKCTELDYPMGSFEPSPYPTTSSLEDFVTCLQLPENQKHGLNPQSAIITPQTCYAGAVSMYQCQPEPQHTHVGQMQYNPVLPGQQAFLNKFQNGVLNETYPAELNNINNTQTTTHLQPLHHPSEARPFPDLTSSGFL
Chain of Estrogen receptor (Homo sapiens) (P03372 whole entry, looked up): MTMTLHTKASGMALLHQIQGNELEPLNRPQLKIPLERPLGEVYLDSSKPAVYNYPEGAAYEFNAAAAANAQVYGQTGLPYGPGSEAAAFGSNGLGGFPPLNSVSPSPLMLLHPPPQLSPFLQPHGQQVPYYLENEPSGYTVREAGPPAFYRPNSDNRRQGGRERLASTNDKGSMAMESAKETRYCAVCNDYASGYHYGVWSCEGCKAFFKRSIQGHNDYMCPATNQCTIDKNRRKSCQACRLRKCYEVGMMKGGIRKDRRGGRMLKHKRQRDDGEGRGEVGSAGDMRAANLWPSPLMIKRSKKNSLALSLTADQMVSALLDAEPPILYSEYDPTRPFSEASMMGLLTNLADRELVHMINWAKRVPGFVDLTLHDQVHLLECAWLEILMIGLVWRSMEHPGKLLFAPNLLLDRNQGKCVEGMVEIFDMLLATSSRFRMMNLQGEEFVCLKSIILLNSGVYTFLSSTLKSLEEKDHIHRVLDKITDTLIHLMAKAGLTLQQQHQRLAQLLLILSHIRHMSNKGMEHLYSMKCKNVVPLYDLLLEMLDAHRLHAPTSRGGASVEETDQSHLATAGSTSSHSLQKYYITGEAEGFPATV

OCC1(CO)COCOC1
inactive: Potency [1] | outcome [2] | outcome [3] | Potency [4] | outcome (Aromatase (Homo sapiens)) | Potency [5] | Potency [6] | Potency [7] | Potency [8] | outcome [9] | outcome [10] | Potency [11] | outcome [12] | Potency [13] | outcome [14]

CC(=O)c1cc(C)oc1C
inactive: Potency [1] | outcome [2] | outcome [3] | Potency [4] | outcome (Aromatase (Homo sapiens)) | Potency [5] | Potency [6] | Potency [7] | Potency [8] | outcome [9] | outcome [10] | Potency [11] | outcome [12] | Potency [13] | outcome [15] | outcome [14]

CC1(C)CC(OC(=O)CCCCCCCCC(=O)OC2CC(C)(C)NC(C)(C)C2)CC(C)(C)N1
inactive: outcome [2] | outcome [16] | Potency [17] | Potency [18] | outcome [19] | Potency [4] | outcome (Aromatase (Homo sapiens)) | Potency [5] | Potency [6] | Potency [7] | Potency [8] | outcome [9] | outcome [10] | outcome [12] | Potency [13] | outcome [15] | outcome [14]
active: Potency [1] 5.91 µM

O=C(O)CSCC(=O)NC1CCSC1=O (configuration not stated)
inactive: Potency [1] | outcome [2] | outcome [3] | Potency [4] | outcome (Aromatase (Homo sapiens)) | Potency [5] | Potency [6] | Potency [7] | Potency [8] | outcome [9] | Potency [11] | Potency [13] | outcome [15] | outcome [14]

C=CCCCCCCCC
inactive: Potency [1] | outcome [2] | outcome [3] | Potency [4] | outcome (Aromatase (Homo sapiens)) | Potency [5] | Potency [6] | Potency [7] | Potency [8] | outcome [9] | outcome [10] | Potency [11] | Potency [13] | outcome [15] | outcome [14]

CC1=NN(c2ccc(S(=O)(=O)O)cc2)C(=O)C1
inactive: Potency [1] | outcome [2] | outcome [3] | Potency [4] | outcome (Aromatase (Homo sapiens)) | Potency [5] | Potency [6] | Potency [7] | Potency [8] | outcome [9] | outcome [10] | Potency [11] | Potency [13] | outcome [15] | outcome [14]

CC(O)CC(C)O (configuration not stated)
inactive: Potency [1] | outcome [2] | outcome [3] | Potency [4] | outcome (Aromatase (Homo sapiens)) | Potency [5] | Potency [6] | Potency [7] | Potency [8] | outcome [9] | outcome [10] | Potency [11] | outcome [12] | Potency [13] | outcome [14]

c1ccc(-c2nn[nH]n2)cc1
inactive: Potency [1] | outcome [2] | outcome [3] | Potency [17] | Potency [18] | outcome [19] | Potency [4] | outcome (Aromatase (Homo sapiens)) | Potency [5] | Potency [7] | Potency [8] | outcome [9] | outcome [10] | Potency [11] | outcome [12] | Potency [13] | outcome [15] | outcome [14]

CC1CCc2c(N3CCC(O)CC3)c(F)cc3c(=O)c(C(=O)O)cn1c23 (configuration not stated)
inactive: Potency [1] | outcome [2] | outcome [3] | Potency [17] | Potency [18] | outcome [19] | Potency [4] | outcome (Aromatase (Homo sapiens)) | Potency [5] | Potency [6] | Potency [7] | Potency [8] | outcome [10] | outcome [12] | Potency [13] | outcome [14]

COc1cc2c(cc1OC)C(=O)C(CC1CCN(Cc3ccccc3)CC1)C2 (configuration not stated)
inactive: outcome [2] | outcome [3] | Potency [17] | Potency [4] | outcome (Aromatase (Homo sapiens)) | Potency [5] | Potency [7] | Potency [8] | outcome [10] | outcome [12] | Potency [13] | outcome [14]
active: Potency [1] 26.6 µM | Potency [18] 26.6 µM

CC(=O)Nc1ccc(OC(=O)c2ccccc2OC(C)=O)cc1
inactive: Potency [1] | outcome [2] | outcome [3] | Potency [17] | Potency [18] | outcome [19] | Potency [4] | outcome (Aromatase (Homo sapiens)) | Potency [5] | Potency [8] | outcome [9] | outcome [12] | Potency [13] | outcome [15] | outcome [14]

CN(C)CC/C=C1/c2ccccc2COc2ccc(CC(=O)O)cc21
inactive: Potency [1] | outcome [2] | outcome [3] | Potency [4] | Potency [11] | outcome [12] | Potency [13] | outcome [15] | outcome [14]

CC(=O)CC(=O)Nc1ccc(C)cc1C
inactive: Potency [1] | outcome [2] | outcome [3] | Potency [4] | outcome (Aromatase (Homo sapiens)) | Potency [5] | Potency [6] | outcome [10] | Potency [11] | outcome [12] | Potency [13] | outcome [14]

N[C@@H](Cc1ccc(O)cc1)C(=O)O
inactive: Potency [1] | outcome [2] | outcome [3] | Potency [4] | outcome (Aromatase (Homo sapiens)) | Potency [5] | Potency [6] | Potency [7] | Potency [8] | activation [11] -7.61% [at 8.36 µM] | viability change, negative = cytotoxic [12] 19.5% [at 8.36 µM] | activity change, negative = cytotoxicity [13] -1.43% [at 13.2 µM] | activity change, negative = cytotoxicity [14] 3.38% [at 13.2 µM]

O=[N+]([O-])c1c(Cl)cc(Cl)cc1Cl
inactive: Potency [1] | outcome [2] | outcome [3] | Potency [4] | outcome (Aromatase (Homo sapiens)) | Potency [5] | Potency [6] | Potency [7] | Potency [8] | outcome [10] | Potency [11] | outcome [12] | Potency [13] | outcome [14]

O=Cc1ccccc1Cl
inactive: Potency [1] | outcome [2] | outcome [3] | Potency [4] | outcome (Aromatase (Homo sapiens)) | Potency [6] | Potency [8] | outcome [9] | outcome [10] | Potency [11] | outcome [12] | Potency [13] | outcome [14]

O=C(O)CONC(=O)c1ccccc1
inactive: Potency [1] | outcome [2] | outcome [3] | Potency [4] | Potency [7] | outcome [10] | Potency [11] | outcome [12] | Potency [13] | outcome [15] | outcome [14]

C/C=C(\C)C(=O)OCCc1ccccc1
inactive: Potency [1] | outcome [2] | outcome [3] | Potency [4] | outcome (Aromatase (Homo sapiens)) | Potency [5] | Potency [7] | Potency [8] | outcome [10] | Potency [11] | outcome [12] | Potency [13] | outcome [15] | outcome [14]
